Records with an inconclusive call do not appear. Where a call stands in place of a potency, no number is given. The source made the active and inactive calls. The call rests on the fitted dose curve; in most records, active means well fitted inhibition curve with a large enough effect; inconclusive means small, poorly fitted or top-dose-only effect; inactive means flat fitted curve, though single readings scatter.
Potency means the concentration at half of the fitted maximal effect.

The first assay relates to CP215. Briefly: qHTS profiling for inhibitors of Plasmodium falciparum proliferation (AID 504749). Further: nearly all actives have a fitted effect of over 60% in size. To be noted: P. falciparum in erythrocytes, SYBR Green DNA, 72 h; series mostly up to 28.7 µM. In outline:
(§1)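 Infected RBCs, 0.3% parasitemia/2.5% Hct final; cpd 72 h, 37 C, 5% CO2; lysis buffer with saponin/triton/SYBR Green I, o/n RT dark; FI 485/535; norm. to artemisinin (0.29 uM) and DMSO.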
As to `CO/N=C(/C(=O)N[C@@H]1C(=O)N2C(C(=O)O)=CCS[C@H]12)c1csc(N)n1`, the Potency result was “inactive”.
As to `Cc1cc(CC(C)CC(C)(C)C)n(O)c(=O)c1` (configuration not stated), the Potency was 2130 nM (active).
Turning to `CC1CCC(C(C)C)C(OC(=O)c2ccccc2O)C1` (configuration not stated), the Potency entry was “inactive”.
The same measure, in the same setting: as for `CC(C)(CO)C(O)C(=O)NCCCC(=O)O` (configuration not stated), the figure is 12000 nM (active); as for `CCC(=O)O[C@@H](OP(=O)(CCCCc1ccccc1)CC(=O)N1C[C@H](C2CCCCC2)C[C@H]1C(=O)O)C(C)C` (some centres not stated), “inactive”; as for `CC(=O)O[C@@]12CO[C@@H]1C[C@H](O)[C@@]1(C)C(=O)[C@H](O)C3=C(C)[C@@H](OC(=O)C(O)[C@@H](NC(=O)OC(C)(C)C)c4ccccc4)C[C@@](O)([C@@H](OC(=O)c4ccccc4)[C@H]21)C3(C)C` (some centres not stated), 67.5 nM (active).
Still for that read-out and setting: as for `CC1(C)S[C@@H]2[C@H](NC(=O)COc3ccccc3)C(=O)N2[C@H]1C(=O)O`, the entry is “inactive”; as for `CCN1/C(=C/C=C/C=C/c2sc3ccccc3[n+]2CC)Sc2ccccc21`, 6750 nM (active); as for `Nc1nc(Cl)nc2c1ncn2C1CC(O)C(CO)O1` (configuration not stated), “inactive”.

Another assay has as its system CP217. The assay is described as above. To be noted: P. falciparum in erythrocytes, SYBR Green DNA, 72 h; series mostly up to 28.7 µM. In outline:
as §1
As to `CO/N=C(/C(=O)N[C@@H]1C(=O)N2C(C(=O)O)=CCS[C@H]12)c1csc(N)n1`, the Potency entry is “inactive”.
For the compound `Cc1cc(CC(C)CC(C)(C)C)n(O)c(=O)c1` (configuration not stated), the Potency was 2820 nM (active).
The same measure, in the same setting: as for `CC1CCC(C(C)C)C(OC(=O)c2ccccc2O)C1` (configuration not stated), the entry is “inactive”.
With `CO[C@@H]1[C@@H](OC2OC(C)C(OC3CC(C)(O)C(OC(=O)CC(C)C)C(C)O3)C(N(C)C)C2O)[C@@H](CC=O)C[C@@H](C)C(=O)/C=C\C2O[C@H]2C[C@@H](C)OC(=O)C[C@H]1OC(C)=O` (some centres not stated), the Potency is 10000 nM (active).
As for `CCC(=O)O[C@@H](OP(=O)(CCCCc1ccccc1)CC(=O)N1C[C@H](C2CCCCC2)C[C@H]1C(=O)O)C(C)C` (some centres not stated), the Potency result is “inactive”.
`CC(=O)O[C@@]12CO[C@@H]1C[C@H](O)[C@@]1(C)C(=O)[C@H](O)C3=C(C)[C@@H](OC(=O)C(O)[C@@H](NC(=O)OC(C)(C)C)c4ccccc4)C[C@@](O)([C@@H](OC(=O)c4ccccc4)[C@H]21)C3(C)C` (some centres not stated): the Potency is 44.7 nM (active).
As for `CC1(C)S[C@@H]2[C@H](NC(=O)COc3ccccc3)C(=O)N2[C@H]1C(=O)O`, the Potency result is “inactive”.
Still for that read-out and setting: as for `CCN1/C(=C/C=C/C=C/c2sc3ccccc3[n+]2CC)Sc2ccccc21`, the figure is 4470 nM (active).
As to `O=NCc1ccc([N+](=O)[O-])o1`, the Potency entry was “inactive”.

In the next assay the test system is CP237. Described as above. To be noted: P. falciparum in erythrocytes, SYBR Green DNA, 72 h; series mostly up to 28.7 µM. An outline of the steps: as §1
`CO/N=C(/C(=O)N[C@@H]1C(=O)N2C(C(=O)O)=CCS[C@H]12)c1csc(N)n1`: the Potency result was “inactive”.
Consider `Cc1cc(CC(C)CC(C)(C)C)n(O)c(=O)c1` (configuration not stated), for which the Potency was 2820 nM (active).
Regarding `CC1CCC(C(C)C)C(OC(=O)c2ccccc2O)C1` (configuration not stated), the Potency result was “inactive”.
Still for that read-out and setting: as for `CO[C@@H]1[C@@H](OC2OC(C)C(OC3CC(C)(O)C(OC(=O)CC(C)C)C(C)O3)C(N(C)C)C2O)[C@@H](CC=O)C[C@@H](C)C(=O)/C=C\C2O[C@H]2C[C@@H](C)OC(=O)C[C@H]1OC(C)=O` (some centres not stated), the figure is 10000 nM (active); as for `CCC(=O)O[C@@H](OP(=O)(CCCCc1ccccc1)CC(=O)N1C[C@H](C2CCCCC2)C[C@H]1C(=O)O)C(C)C` (some centres not stated), “inactive”.
On the same count and under the same terms, as for `CC(=O)O[C@@]12CO[C@@H]1C[C@H](O)[C@@]1(C)C(=O)[C@H](O)C3=C(C)[C@@H](OC(=O)C(O)[C@@H](NC(=O)OC(C)(C)C)c4ccccc4)C[C@@](O)([C@@H](OC(=O)c4ccccc4)[C@H]21)C3(C)C` (some centres not stated), the figure is 17.8 nM (active); as for `CC1(C)S[C@@H]2[C@H](NC(=O)COc3ccccc3)C(=O)N2[C@H]1C(=O)O`, “inactive”; as for `CCN1/C(=C/C=C/C=C/c2sc3ccccc3[n+]2CC)Sc2ccccc21`, 1580 nM (active).
As for `O=NCc1ccc([N+](=O)[O-])o1`, the Potency result was “inactive”.

A further assay relates to CP238. The description is as above. To be noted: P. falciparum in erythrocytes, SYBR Green DNA, 72 h; series mostly up to 28.7 µM. In outline:
as §1
Turning to `CO/N=C(/C(=O)N[C@@H]1C(=O)N2C(C(=O)O)=CCS[C@H]12)c1csc(N)n1`, the Potency result is “inactive”.
The same measure, in the same setting: as for `Cc1cc(CC(C)CC(C)(C)C)n(O)c(=O)c1` (configuration not stated), the figure is 2510 nM (active); as for `CC1CCC(C(C)C)C(OC(=O)c2ccccc2O)C1` (configuration not stated), “inactive”.
Consider `CC(C)(CO)C(O)C(=O)NCCCC(=O)O` (configuration not stated), for which the Potency was 17800 nM (active).
Regarding `CO[C@@H]1[C@@H](OC2OC(C)C(OC3CC(C)(O)C(OC(=O)CC(C)C)C(C)O3)C(N(C)C)C2O)[C@@H](CC=O)C[C@@H](C)C(=O)/C=C\C2O[C@H]2C[C@@H](C)OC(=O)C[C@H]1OC(C)=O` (some centres not stated), the Potency is 10000 nM (active).
With `CCC(=O)O[C@@H](OP(=O)(CCCCc1ccccc1)CC(=O)N1C[C@H](C2CCCCC2)C[C@H]1C(=O)O)C(C)C` (some centres not stated), the Potency entry is “inactive”.
Take `CC(=O)O[C@@]12CO[C@@H]1C[C@H](O)[C@@]1(C)C(=O)[C@H](O)C3=C(C)[C@@H](OC(=O)C(O)[C@@H](NC(=O)OC(C)(C)C)c4ccccc4)C[C@@](O)([C@@H](OC(=O)c4ccccc4)[C@H]21)C3(C)C` (some centres not stated): the Potency was 28.2 nM (active).
Still for that read-out and setting: as for `CC1(C)S[C@@H]2[C@H](NC(=O)COc3ccccc3)C(=O)N2[C@H]1C(=O)O`, the entry is “inactive”; as for `CCN1/C(=C/C=C/C=C/c2sc3ccccc3[n+]2CC)Sc2ccccc21`, 3160 nM (active).
On the same count and under the same terms, as for `O=NCc1ccc([N+](=O)[O-])o1`, the entry is “inactive”.

The values above are taken from PubChem BioAssay (NCATS).
